# Results published in publication PMC4552634, “A New Set of Chemical Starting Points with Plasmodium falciparum Transmission-Blocking Potential for Antimalarial Drug Discovery” (PLoS ONE, 2015).
# Out of some 13,000 compounds screened, about 3,200 (25%) showed an effect of 50% or more. The list shows a part of the results.
# Tested on: P. falciparum stage V gametocytes
# Set-up: BacTiter-Glo ATP luminescence viability of purified stage V gametocytes in 384-well plates, per cent inhibition versus DMSO
# Settings: 48 h, 5 µM; inhibitor
row,SMILES,% Inhibition [%]
1,CN1CCN(CC(O)CNC(=O)Nc2ccc(Cl)cc2)CC1 (stereo not drawn) [TCMDC-134633],21.11
2,NC(N)=NC(=O)Nc1ccc([N+](=O)[O-])c(Cl)c1 [TCMDC-137468],-7.379
3,O=C(Nc1cccc(CN2CCCN(Cc3cccc(O)c3)CC2)c1)c1ccc2ccccc2c1 [TCMDC-141855],21.81
4,CC1Cc2ccccc2N1CC(=O)Nc1cc(C(F)(F)F)ccc1-n1cncn1 (stereo not drawn) [TCMDC-124870],-73.33
5,Cc1[nH]c(C)c(-c2ccc(Oc3ccc(F)cc3)cc2)c(=O)c1Br [TCMDC-137402],76.64
6,NC(=O)c1ccccc1Nc1nc(Nc2cccc(N3CCN(CCO)CC3)c2)ncc1Cl [TCMDC-134114],94.95
7,CCOC(=O)c1cc(C(=O)NCCCCN2CCC(c3ccc(CC)cc3OCC)CC2)ccc1-c1ccc(C(F)(F)F)cc1 [TCMDC-138755],83.47
8,CCCCN(CCCC)C(=NC(=N)NCc1ccc(Cl)c(Cl)c1)NCCCCCCNC(=NC(=N)NCc1ccc(Cl)c(Cl)c1)N(CCCC)CCCC [TCMDC-131821],116.7
9,CN1CCN(c2ccnc3ccc(NC(=O)Nc4ccc(-c5ccccc5)cc4)cc23)CC1 [TCMDC-139320],-2.633
10,Cc1cccc2[nH]c(-c3cccc(-c4cccc(NC(=O)Cc5cnc[nH]5)c4)c3)nc12 [TCMDC-136950],-8.646
11,O=C(O)CCCN1CCCC(=C(c2ccccc2)c2ccccc2)C1 [TCMDC-141969],-38.14
12,O=C(NC1CCCc2ccccc21)[C@@H]1CCCN1C(=O)c1ccc(O)c(-c2ccc(Cl)c(Cl)c2)c1 (stereo partly drawn) [TCMDC-140867],31.83
13,Cc1nc2ccc3ccc(CNc4ccc(C(=O)CC(CCC(=O)O)C(=O)O)cc4)cc3c2c(=O)[nH]1 (stereo not drawn) [TCMDC-137855],12.05
14,CS(=O)(=O)NCCCNCc1cccc(-c2csc(-c3nc4ccccc4[nH]3)c2)c1 [TCMDC-133089],-10.78
15,COc1cc(OC)cc(C(=O)Nc2nc(-c3ccc(NC(=O)c4ccccc4)cc3)cs2)c1 [TCMDC-125112],-27.73
16,COc1c(C2CCN(CCCCNC(=O)c3cccc(-c4ccc(C(F)(F)F)cc4)c3)CC2)ccc2c1CCCC2 [TCMDC-138701],48.96
17,O=C(Nc1ccc2nc(-c3ccccc3)[nH]c2c1)c1cc(-c2ccc3c(c2)OCCO3)n[nH]1 [TCMDC-134398],9.818
18,O=C(Nc1ccc(OC2CCN(Cc3ccc(F)cc3)CC2)c(Cl)c1)c1cccs1 [TCMDC-133746],32.62
19,O=C(/C=C/c1ccc(Cl)c(Cl)c1)NCCCCCCN1CCCN(C(=O)Nc2ccc(C(F)(F)F)cc2)CC1 [TCMDC-135937],-27.04
20,Cc1cc(-c2c[nH]c3ncc(-c4cccc5ncccc45)cc23)ccc1C(=O)O.O=C(O)C(F)(F)F [TCMDC-136377],16.5
21,Nc1ccc2[nH]cc(C3CCN(CC4CCC(NC(=O)/C=C/c5ccccc5Cl)CC4)CC3)c2n1 (stereo not drawn) [TCMDC-140063],106.2

row,SMILES,% Inhibition [%]
1,CC(Cc1ccc(C(=O)OC(c2ccccc2)c2ccccc2)cc1)NCC(O)c1ccccc1 (stereo not drawn) [TCMDC-131546],37.45
2,CCc1cccc(NC(=O)c2ccc(CN3CCCN(CC4CCCCC4)CC3)cc2)c1 [TCMDC-136399],-29.35
3,CN(c1ccc(NC(=O)c2cccc(F)c2)cc1)C1CCCN(Cc2cccc(O)c2)C1 (stereo not drawn) [TCMDC-134957],-38.33
4,CC(C)C[C@@H](NC(=O)NC1CCC(CCN2C3CCC2CC(OC(=O)C(CO)c2ccccc2)C3)CC1)C(O)(c1ccccc1)c1ccccc1 (stereo partly drawn) [TCMDC-136459],3.057
5,CC1CCCC(C)N1C[C@@H](O)CNS(=O)(=O)c1cccc(C(F)(F)F)c1 (stereo partly drawn) [TCMDC-134258],4.939
6,COc1ccc2[nH]cc(C3CC4CCC(C3)N4CCC3CCN(C(=O)/C=C/c4ccc(Cl)c(Cl)c4)CC3)c2c1 (stereo not drawn) [TCMDC-139670],106
7,Cn1ccnc1CNC(=O)c1ccc(-c2cccc(-c3nc4cc(C(F)(F)F)ccc4[nH]3)c2)cc1 [TCMDC-132357],7.087
8,CCCN1CCN(Cc2ccc(C(=O)Nc3ccc(Cl)cc3)cc2)CC1 [TCMDC-136387],3.347
9,CC1SC(=S)NC1C(=O)O (stereo not drawn) [TCMDC-131380],9.711
10,CCCCc1ccc(NC(=O)Nc2cccc(CCNCc3ccccc3)c2)cc1 [TCMDC-141911],-36.83
11,CCCCCCCN1CC[C@@H](CCCc2ccnc3ccc(OCCC4CCNCC4)cc23)[C@@H](CC)C1 [TCMDC-139819],116.4
12,Cc1cc(O)c(C(C)C)cc1C1(c2cc(C(C)C)c(O)cc2C)OC(=O)c2ccccc21 [TCMDC-123951],-40.8
13,CNC(=O)c1cncc(/C=C/c2ccccc2S(N)(=O)=O)c1 [TCMDC-138266],49.76
14,CC(C)(C)c1ccc(CN2CCC(NC(=O)c3ccc(-c4cccc(F)c4)s3)CC2)cc1 [TCMDC-134350],-0.6628
15,Cc1ccccc1N1CCN(c2ccc(C(=O)Nc3ccccc3)cc2)CC1 [TCMDC-134565],28.84
16,COc1cccc(CNC(=O)NC2CCN(c3ccnc(Nc4cc(OC)c(OC)c(OC)c4)n3)C2)c1 (stereo not drawn) [TCMDC-133628],38.97
17,COc1cc(OC)cc(C(=O)Nc2cccc(-c3cn4ccc(C)cc4n3)c2)c1 [TCMDC-124622],4
18,Cc1ccc(-c2[nH]n3c(=O)c4c(nc3c2C)CCCC4)cc1 [TCMDC-124479],75.27
19,Cc1ccc2nc(Nc3ccc(Nc4nc5ccc(C)cc5[nH]4)c(C)c3)[nH]c2c1 [TCMDC-131952],-70.19
20,N#Cc1cncc(-c2nc3c(N4CCN(c5cnccn5)CC4)cccc3n2CCNCc2ccccc2)c1 [TCMDC-133413],-21.4
21,O=C(c1ccc(F)c2ccccc12)N1CCc2cc3nccc(N4CCN5CCC[C@H]5C4)c3cc21 [TCMDC-140043],23.61
